The values that follow come from PubChem BioAssay (NCATS).

Inconclusive results are not listed. Calls of active or inactive are those of the source. The call rests on the fitted dose curve; in most records, active means well fitted curve in the direction sought with a large enough effect; inconclusive means small, poorly fitted or top-dose-only effect, or another doubt; inactive means no such curve, though single readings can be large; an effect the other way counts as inactive or inconclusive.

Test [1] is described as follows: Quantitative High-Throughput drug screen in 47 multiple myeloma cell lines against the NCATS MIPE library collection: Karpas25_ECACC cell viability assay (AID 1918968; further: nearly all actives have a fitted effect of over 35% in size). A digest of the protocol:
(§1)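 Steps: seed 500 cells per well; pin-transfer MIPE 4.0 library; incubate 48 h at 37C, 5% CO2, humidified; add CellTiter-Glo, 5 min room temperature; read luminescence.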

Test [2] is described as follows: Quantitative High-Throughput drug screen in 47 multiple myeloma cell lines against the NCATS MIPE library collection: KMS27_JCRB cell viability assay (AID 1918970). Further: nearly all actives have a fitted effect of over 30% in size. The gist of the method:
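Viability inhibition screen, 48 h compound exposure, luminescent ATP read-out.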

Test [3] can be described thus: Quantitative High-Throughput drug screen in 47 multiple myeloma cell lines against the NCATS MIPE library collection: KMS12BM_JCRB cell viability assay (AID 1918971). Further: nearly all actives have a fitted effect of over 35% in size. The gist of the method:
(§2)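 Inhibition of cell viability is measured here. Each line was plated at 500 cells per well, treated with MIPE 4.0 drugs, kept 48 hours at 37C, then assayed for ATP content by CellTiter-Glo luminescence.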

Test [4] is described as follows: Quantitative High-Throughput drug screen in 47 multiple myeloma cell lines against the NCATS MIPE library collection: MOLP8_DSMZ cell viability assay (AID 1918977). Further: nearly all actives have a fitted effect of over 45% in size. The gist of the method:
(§3)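 MIPE 4.0 approved/investigational drugs; 500 cells/well; 48 h 37 °C humidified 5% CO2; CTG luminescence readout; DMSO = 100%, media = 0% viability.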

Test [5] is described as follows: Quantitative High-Throughput drug screen in 47 multiple myeloma cell lines against the NCATS MIPE library collection: KMS12PE_JCRB cell viability assay (AID 1918972). Further: nearly all actives have a fitted effect of over 30% in size. A digest of the protocol:
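Approved and investigational drugs from MIPE 4.0 were added by pin tool to 500 cells per well. After 48 hours at 37C, ATP-based CellTiter-Glo luminescence indicated remaining viability.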

A short description of test [6]: Quantitative High-Throughput drug screen in 47 multiple myeloma cell lines against the NCATS MIPE library collection: NCIH929_DSMZ cell viability assay (AID 1918978). Further: nearly all actives have a fitted effect of over 35% in size. The gist of the method:
as §3

The nature of test [7]: Quantitative High-Throughput drug screen in 47 multiple myeloma cell lines against the NCATS MIPE library collection: MMM1_PLB cell viability assay (AID 1918976). Further: nearly all actives have a fitted effect of over 35% in size. A digest of the protocol: as §3
Test [8] in a line: Quantitative High-Throughput drug screen in 47 multiple myeloma cell lines against the NCATS MIPE library collection: KMS20_JCRB cell viability assay (AID 1918973). Further: nearly all actives have a fitted effect of over 45% in size. The gist of the method:
as §1

Test [9] can be described thus: Quantitative High-Throughput drug screen in 47 multiple myeloma cell lines against the NCATS MIPE library collection: KMS26_JCRB cell viability assay (AID 1918975). Further: nearly all actives have a fitted effect of over 45% in size. The gist of the method: as §2
The nature of test [10]: Quantitative High-Throughput drug screen in 47 multiple myeloma cell lines against the NCATS MIPE library collection: KMS21BM_JCRB cell viability assay (AID 1918974). Conditions: ATP luminescence, 48 h; viability: at 45.8 µM (top of the series) unless noted. A digest of the protocol: as §1
Potency means the concentration at half of the fitted maximal effect.

Consider `CCOC(=O)Nc1ccc(NCc2ccc(F)cc2)nc1N`, for which the Potency result in [1], in test [3] and in test [4] was “inactive” each time. Moreover, in test [2], the Potency was 18.7 µM (active).

As to `Nc1c2c(nc3ccccc13)CCCC2`, the Potency entry in test [1], in test [2], in [5] and in test [6] was “inactive” each time.

As for `NC(CO)C(=O)NNCc1ccc(O)c(O)c1O` (stereo not drawn), the Potency result in test [1], in [2], in test [5] and in test [6] was “inactive” in each case. In addition, the Potency was 20.9 µM (active) in [3], 7.43 µM (active) in test [7] and 10.5 µM (active) in [4].

On to `CC(=O)OCC(CCn1cnc2cnc(N)nc21)COC(C)=O`, for which the Potency result in test [1], in [3], in [5], in [8], in [9] and in test [4] was “inactive” throughout. For the same compound, the Potency entry in test [6] is “inactive”.

Consider `COc1ccc2[nH]cc(CCNC(C)=O)c2c1`, for which the Potency result in [1], in [2], in test [3], in [5], in test [8] and in [4] was “inactive” in each case. In addition, in test [6], the Potency entry is “inactive”. Also, in test [9], the Potency was 9.35 µM (active).

Consider `O=C(CCCN1CCC(O)(c2ccc(Cl)cc2)CC1)c1ccc(F)cc1`, for which the figures for the Potency in test [1] and in [8] were 2.96 µM (active) and 13.2 µM (active), respectively. Also, the Potency result in [3] and in test [4] was “inactive” throughout.

For the compound `Cn1cnc2c1c(=O)[nH]c(=O)n2C`, the Potency in test [1] is 9.35 µM (active); in [2], 9.35 µM (active); in test [3] it was 18.7 µM (active); in [5] it was 5.9 µM (active); in [8], 5.9 µM (active); in test [10] it was 9.35 µM (active). Also, the Potency was 20.9 µM (active) in [9], 10.5 µM (active) in test [7], 16.6 µM (active) in [4] and 16.6 µM (active) in test [6].

With `COc1nc(C)nc(Cl)c1NC1=NCCN1`, the values for the Potency in [1], in test [8] and in test [6] were 9.35 µM (active), 9.35 µM (active) and 10.5 µM (active), respectively. Besides, the Potency entry in test [2], in [3], in test [5] and in [9] was “inactive” each time.

Consider `CCCCc1oc2ccccc2c1C(=O)c1cc(I)c(OCCN(CC)CC)c(I)c1`, for which the Potency in test [1] is 5.9 µM (active); in [2], 6.62 µM (active); in test [3], 18.7 µM (active); in [5], 26.4 µM (active); in [9], 20.9 µM (active); in test [7], 18.7 µM (active). In addition, the Potency in test [4] and in test [6] was 23.5 µM (active) in each case.

Turning to `Clc1ccc2nsnc2c1NC1=NCCN1`, the Potency result in test [1], in test [2], in test [4] and in [6] was “inactive” throughout.

Consider `CC#C[C@]1(O)CC[C@H]2[C@@H]3CCC4=CC(=O)CCC4=C3[C@@H](c3ccc(N(C)C)cc3)C[C@@]21C`, for which the Potency is 0.264 µM (active) in test [2]; 1.18 µM (active) in test [3]; 0.469 µM (active) in [5]; 0.743 µM (active) in test [8]; 4.18 µM (active) in test [7]; 2.35 µM (active) in test [4]. Further, in [6], the Potency is 0.418 µM (active).

As to `CN(C)CCCN1c2ccccc2CCc2ccc(Cl)cc21`, the Potency in [2] is 14.8 µM (active); in [3] it was 18.7 µM (active); in [5], 11.8 µM (active); in test [8], 1.87 µM (active); in [9] it was 1.66 µM (active); in [7] it was 20.9 µM (active). For the same compound, the Potency in [6] was 0.469 µM (active).

As to `Cc1cn([C@H]2C[C@H](N=[N+]=[N-])[C@@H](CO)O2)c(=O)[nH]c1=O`, the Potency in test [2] is 5.26 µM (active); in test [6] it was 23.5 µM (active). For the same compound, the Potency entry in [3] and in test [4] was “inactive” each time.

For `CCN1CCCC1CNC(=O)c1cc(S(=O)(=O)CC)c(N)cc1OC` (stereo not drawn), the Potency result in [2], in test [5], in test [8], in test [9] and in test [4] was “inactive” throughout. For the same compound, in test [7], the Potency is 5.26 µM (active).

Regarding `COc1ccc(C2CNC(=O)C2)cc1OC1CCCC1` (stereo not drawn), the Potency entry in test [2], in test [3], in test [5], in [8], in test [9] and in [4] was “inactive” in each case. Also, the Potency entry in test [6] was “inactive”.

In the case of `CC(C)NCC(O)c1ccc(O)c(O)c1` (stereo not drawn), the Potency in [2] was 1.18 µM (active); in [5], 5.26 µM (active); in test [8] it was 1.18 µM (active); in test [10], 0.372 µM (active); in test [7] it was 7.43 µM (active); in test [4], 23.5 µM (active).

For the compound `CC1(C)O[C@H]2CC(=O)OC[C@]23[C@H]2CC[C@@]4(C)[C@H](c5ccoc5)OC(=O)[C@H]5O[C@]54[C@]2(C)C(=O)C[C@@H]13`, the Potency result in test [2], in [3], in [5], in test [8], in test [10] and in test [4] was “inactive” each time. Besides, the Potency result in test [6] was “inactive”.

For `O=C(Nc1ccc([N+](=O)[O-])cc1Cl)c1cc(Cl)ccc1O`, the Potency is 0.935 µM (active) in test [2]; 1.48 µM (active) in test [3]; 0.469 µM (active) in [5]; 0.59 µM (active) in [8]; 1.05 µM (active) in [10]; 0.743 µM (active) in test [7]. Further, the Potency in [4] is 1.66 µM (active); in test [6] it was 1.05 µM (active).

With `OCCN1CCN(CCCN2c3ccccc3Sc3ccc(C(F)(F)F)cc32)CC1`, the Potency was 2.96 µM (active) in test [1]; 9.35 µM (active) in test [5]; 16.6 µM (active) in test [8]; 14.8 µM (active) in test [10]; 20.9 µM (active) in test [6].

Consider `CC[N+](CC)(CC)CCOc1cccc(OCC[N+](CC)(CC)CC)c1OCC[N+](CC)(CC)CC`, for which the Potency entry in test [1] and in test [6] was “inactive” each time.

Turning to `NC(=O)OCC(COC(N)=O)c1ccccc1`, the Potency entry in [2], in [3], in test [5], in [8] and in [6] was “inactive” throughout.

On to `O=C1Cc2cc(CCN3CCN(c4nsc5ccccc45)CC3)c(Cl)cc2N1`, for which the Potency in [2] was 8.33 µM (active); in test [3], 20.9 µM (active); in [7] it was 23.5 µM (active); in test [6], 23.5 µM (active).

With `O=C(c1ccc(F)cc1)C1CCN(CCn2c(=O)[nH]c3ccccc3c2=O)CC1`, the Potency entry in [2], in test [3], in [5] and in [6] was “inactive” in each case.

With `COc1ccc2c(c1)c(CC(=O)O)c(C)n2C(=O)c1ccc(Cl)cc1`, the Potency was 20.9 µM (active) in test [1], 9.35 µM (active) in test [8] and 18.7 µM (active) in test [6]. Moreover, the Potency result in test [4] is “inactive”.

Take `O=C1N(c2ccccc2)c2ccccc2C1(Cc1ccncc1)Cc1ccncc1`: the Potency entry in [2], in [5] and in test [6] was “inactive” each time. For the same compound, the Potency in test [8] is 0.001 µM (active).
